Assay results as given in ChEMBL document CHEMBL2218924, “A broad activity screen in support of a chemogenomic map for kinase signalling research and drug discovery” (Biochem J, 2013).

What follows are compounds tested against RAC-alpha serine/threonine-protein kinase (Homo sapiens) (UniProt P31749). Conditions: at 1 µM.
RAC-alpha serine/threonine-protein kinase (Homo sapiens), sequence (P31749 whole entry): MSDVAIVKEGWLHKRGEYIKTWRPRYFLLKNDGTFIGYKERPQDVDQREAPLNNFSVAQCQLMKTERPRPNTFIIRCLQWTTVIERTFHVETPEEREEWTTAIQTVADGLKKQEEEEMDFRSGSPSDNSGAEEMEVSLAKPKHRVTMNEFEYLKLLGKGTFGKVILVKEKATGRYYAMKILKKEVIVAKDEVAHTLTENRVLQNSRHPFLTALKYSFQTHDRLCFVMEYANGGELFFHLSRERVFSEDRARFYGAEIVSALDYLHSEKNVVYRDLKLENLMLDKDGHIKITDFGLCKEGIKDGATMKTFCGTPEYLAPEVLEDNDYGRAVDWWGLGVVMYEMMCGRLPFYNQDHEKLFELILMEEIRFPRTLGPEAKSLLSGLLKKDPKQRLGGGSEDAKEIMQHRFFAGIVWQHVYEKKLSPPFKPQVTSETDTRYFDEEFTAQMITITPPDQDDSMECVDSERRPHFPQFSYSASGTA
With CN(C)CCCn1cc(C2=C(c3c[nH]c4ccccc34)C(=O)NC2=O)c2ccccc21 the residual activity was 103%.
COc1cc2ncnc(N3CCN(C(=O)Nc4ccc(Oc5ccccc5)cc4)CC3)c2cc1OC gave a residual activity of 106%.
CC(=O)c1ccc(N2CCOCC2)cc1O was tested, and the residual activity was 101%.
For O=C1Cc2c([nH]c3ccc([N+](=O)[O-])cc23)-c2ccccc2N1, the residual activity was 104%.
Compound Oc1ccc(Nc2nc(-c3ccc(Cl)cc3)cs2)cc1 has a residual activity of 124%.
Compound CC(C)n1cnc2/c(=N/c3cccc(Cl)c3)nc(NCCO)[nH]c21 has a residual activity of 111%.
Nc1nc(Nc2ccc(S(N)(=O)=O)cc2)nn1C(=O)c1c(F)cccc1F gave a residual activity of 104%.
O=C1NC(=O)C(c2cn(CCCn3ccnc3)c3ccccc23)=C1Nc1ccccc1 showed a residual activity of 104%.
Work on Oc1n[nH]c2nnc(-c3c(-c4ccccc4)nn4ccccc34)cc12 yielded a residual activity of 105%.
Cc1nc2cc3nc(-c4cccs4)cnc3cc2n1C gave a residual activity of 100%.
Compound COc1ccc(CNC(=O)Nc2ncc([N+](=O)[O-])s2)cc1 has a residual activity of 116%.
Work on O=C(CCCc1ccc(-c2ccccc2F)cc1)Nc1ccc(O)cc1 yielded a residual activity of 103%.
Work on N#C/C(=C(\N)Sc1ccc(N)cc1)c1ccccc1C(F)(F)F yielded a residual activity of 112%.
Work on NC(=O)c1ccc2[nH]c(-c3ccc(Oc4ccc(Cl)cc4)cc3)nc2c1 yielded a residual activity of 109%.
For O=c1c2ccccc2[nH]c(=S)n1CCN1CCC(=C(c2ccc(F)cc2)c2ccc(F)cc2)CC1, the residual activity was 112%.
Work on CCC(=O)Nc1ccc2ncnc(Nc3cccc(Br)c3)c2c1 yielded a residual activity of 99%.
In the case of CC(C)(C)c1nc2c3ccc(F)cc3c3c(=O)[nH]ccc3c2[nH]1, the residual activity is reported as 98%.
For Cc1ccc(S(=O)(=O)/C=C/C#N)cc1, the residual activity was 107%.
